The record followed here is the supplement of paper PMC7393113.

Structures are written as SMILES. Counter-ions that a name gives are not always drawn. ± gives the standard deviation of the averaged measurements.

This experiment concerns iBMDM (immortalised mouse bone-marrow-derived macrophages), LPS-stimulated. Kind of experiment: mitochondrial superoxide (MitoSOX fluorescence) fold increase over unstimulated control; higher = more LPS-induced mitochondrial ROS (less inhibition). The note with it: inhibitor concentration: 500 nM, LPS: 100 ng/ml. The essentials: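 Mitochondrial superoxide values are mean fold induction compared with untreated macrophages. Triplicate wells of immortalised mouse bone-marrow-derived macrophages in phenol-red-free 1% FCS/DMEM received kinase inhibitors (500 nM) for 30 min, then 1 μM MitoSox for 10 min, then LPS (100 ng/ml). Fluorescence (510/580 nm) was taken every 60 min for 4 h.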

Regarding `Cc1cnc(-c2cnc(NCCNc3ccc(C#N)cn3)nc2-c2ccc(Cl)cc2Cl)[nH]1`, the mitochondrial superoxide by setting is: (time after LPS: 1 h) 1.14 ± 0.048; (time after LPS: 2 h) 1.09 ± 0.041; (time after LPS: 4 h) 1.25 ± 0.027.
For `Oc1ccc(-c2nc(-c3ccc(F)cc3)c(-c3ccncc3)[nH]2)cc1` the same measures were 1.32 ± 0.13, 1.41 ± 0.13 and 1.57 ± 0.12.
The matching figures for `C[C@@H](Oc1cc(-c2cnn(C3CCNCC3)c2)cnc1N)c1c(Cl)ccc(F)c1Cl`: 1.39 ± 0.038, 1.5 ± 0.052 and 1.64 ± 0.079.
The matching figures for `Cn1cnc2c(F)c(Nc3ccc(Br)cc3Cl)c(C(=O)NOCCO)cc21` [Selumetinib (AZD6244)]: 1.45 ± 0.037, 1.51 ± 0.031 and 1.61 ± 0.081.
Regarding `Cc1nc(NC(=O)N2CCC[C@H]2C(N)=O)sc1-c1csc(C(C)(C)C)n1`, the mitochondrial superoxide by setting is: (time after LPS: 1 h) 1.31 ± 0.053; (time after LPS: 2 h) 1.43 ± 0.015; (time after LPS: 4 h) 1.64 ± 0.053.
As to `Nc1cccc(-c2cc3c(Oc4cccc(O)c4)ncnc3[nH]2)c1`, the mitochondrial superoxide is, setting by setting: (time after LPS: 1 h) 1.06 ± 0.059; (time after LPS: 2 h) 1.17 ± 0.022; (time after LPS: 4 h) 1.25 ± 0.03.
`O=C(NOC[C@H](O)CO)c1ccc(F)c(F)c1Nc1ccc(I)cc1F` had a mitochondrial superoxide (time after LPS: 1 h) of 1.589 ± 0.0074, a mitochondrial superoxide (time after LPS: 2 h) of 1.64 ± 0.044 and a mitochondrial superoxide (time after LPS: 4 h) of 1.71 ± 0.083.
Regarding `COc1cc(Nc2ncc3c(n2)-c2ccc(Cl)cc2C(c2c(F)cccc2OC)=NC3)ccc1C(=O)O` [Alisertib (MLN8237)], the mitochondrial superoxide is, setting by setting: (time after LPS: 1 h) 1.37 ± 0.058; (time after LPS: 2 h) 1.41 ± 0.035; (time after LPS: 4 h) 1.46 ± 0.047.
The matching figures for `C=CC(=O)Nc1cccc(Nc2nc(Nc3ccc(N4CCN(C(C)=O)CC4)cc3OC)ncc2C(F)(F)F)c1`: 1.49 ± 0.069, 1.49 ± 0.063 and 1.65 ± 0.12.
For `O=C(Nc1cccc(Cl)c1)Nc1ncc(CCNc2ncnc3ccsc23)s1` [SNS-314 Mesylate] the same measures were 1.32 ± 0.029, 1.36 ± 0.048 and 1.42 ± 0.08.
The matching figures for `NC(=O)c1ccc(N(C(N)=O)c2c(F)cccc2F)nc1-c1ccc(F)cc1F`: 1.2 ± 0.026, 1.27 ± 0.087 and 1.327 ± 0.0024.
Turning to `Cc1ccc(C(=O)Nc2ccc(CN3CCN(C)CC3)c(C(F)(F)F)c2)cc1C#Cc1cnc2[nH]ncc2c1`, the mitochondrial superoxide worked out at 1.42 ± 0.049 (time after LPS: 1 h), 1.53 ± 0.032 (time after LPS: 2 h) and 1.75 ± 0.062 (time after LPS: 4 h).
As to `CCOc1cc2ncc(C#N)c(Nc3ccc(OCc4ccccn4)c(Cl)c3)c2cc1NC(=O)/C=C/CN(C)C` [Neratinib (HKI-272)], the mitochondrial superoxide is 1.06 ± 0.1 (time after LPS: 1 h), 1.19 ± 0.14 (time after LPS: 2 h) and 1.27 ± 0.092 (time after LPS: 4 h).
Consider `Nc1nc(NCCNc2ncc(-n3ccnc3)c(-c3ccc(Cl)cc3Cl)n2)ccc1[N+](=O)[O-]`, for which the mitochondrial superoxide was 1.17 ± 0.042 (time after LPS: 1 h), 1.23 ± 0.024 (time after LPS: 2 h) and 1.31 ± 0.056 (time after LPS: 4 h).
For `CO[C@@H](C(=O)N1Cc2[nH]nc(NC(=O)c3ccc(N4CCN(C)CC4)cc3)c2C1)c1ccccc1` the same measures were 1.3 ± 0.035, 1.38 ± 0.029 and 1.48 ± 0.038.
For `Cc1cnc(Nc2ccc(N3CCN(C)CC3)cc2)nc1Nc1cccc(S(=O)(=O)NC(C)(C)C)c1` the same measures were 1.36 ± 0.025, 1.51 ± 0.04 and 1.65 ± 0.027.
Regarding `O=C1NCCc2[nH]c(-c3ccncc3)cc21`, the mitochondrial superoxide by setting is: (time after LPS: 1 h) 1.31 ± 0.054; (time after LPS: 2 h) 1.41 ± 0.039; (time after LPS: 4 h) 1.63 ± 0.06.
The matching figures for `COc1cc(N2CCC(N3CCN(C)CC3)CC2)ccc1Nc1ncc(Cl)c(Nc2ccccc2S(=O)(=O)C(C)C)n1`: 1.24 ± 0.068, 1.3 ± 0.019 and 1.47 ± 0.04.
The matching figures for `Oc1cc(O)cc(/C=C/c2ccc(O)c(O)c2)c1` [Piceatannol]: 1.13 ± 0.0055, 1.15 ± 0.013 and 1.23 ± 0.041.
On to `Nc1cc(C(F)(F)F)c(-c2cc(N3CCOCC3)nc(N3CCOCC3)n2)cn1` [BKM120 (NVP-BKM120, Buparlisib)], for which the mitochondrial superoxide by setting is: (time after LPS: 1 h) 1.33 ± 0.034; (time after LPS: 2 h) 1.41 ± 0.024; (time after LPS: 4 h) 1.53 ± 0.05.
For the compound `COc1cc(CCc2cc(NC(=O)c3ccc(N4CC(C)NC(C)C4)cc3)n[nH]2)cc(OC)c1` (centres undefined), the mitochondrial superoxide amounted to 1.26 ± 0.04 (time after LPS: 1 h), 1.42 ± 0.032 (time after LPS: 2 h) and 1.53 ± 0.092 (time after LPS: 4 h).
Regarding `Cc1nc(N)sc1-c1ccnc(Nc2ccc(N3CCOCC3)cc2)n1`, the mitochondrial superoxide reads like this: (time after LPS: 1 h) 1.49 ± 0.063; (time after LPS: 2 h) 1.55 ± 0.023; (time after LPS: 4 h) 1.7 ± 0.02.
The matching figures for `O=C1NC(=O)C(=Cc2ccc(-c3ccc(F)cc3)o2)S1` (stereo in doubt): 1.28 ± 0.044, 1.55 ± 0.089 and 1.65 ± 0.081.
For `O=C1NC(=O)/C(=C/c2ccc(-c3ccc(F)cc3O)o2)S1` the same measures were 1.4 ± 0.16, 1.54 ± 0.25 and 1.78 ± 0.2.
The matching figures for `O=C(c1cccc(Cl)c1F)N1CCN(Cc2cccc(Nc3nccs3)n2)CC1`: 1.15 ± 0.018, 1.22 ± 0.048 and 1.37 ± 0.053.
For the compound `FC(F)c1nc2ccccc2n1-c1nc(N2CCOCC2)nc(N2CCOCC2)n1`, the mitochondrial superoxide amounted to 1.53 ± 0.029 (time after LPS: 1 h), 1.71 ± 0.068 (time after LPS: 2 h) and 1.8 ± 0.038 (time after LPS: 4 h).
As for `N#Cc1c(Oc2ccc(F)c(NC(=O)Cc3cccc(C(F)(F)F)c3)c2)ccc2nc(NC(=O)C3CC3)sc12`, the mitochondrial superoxide by setting is: (time after LPS: 1 h) 1.35 ± 0.087; (time after LPS: 2 h) 1.49 ± 0.076; (time after LPS: 4 h) 1.66 ± 0.076.
In the case of `Cc1[nH]nc2ccc(-c3cncc(OC[C@@H](N)Cc4ccccc4)c3)cc12`, the mitochondrial superoxide reads like this: (time after LPS: 1 h) 1.24 ± 0.1; (time after LPS: 2 h) 1.43 ± 0.11; (time after LPS: 4 h) 1.68 ± 0.098.
For `Cc1cc(C(=O)NOCCO)c(Nc2ccc(I)cc2F)n(C)c1=O` the same measures were 1.05 ± 0.042, 1.25 ± 0.092 and 1.39 ± 0.073.
For `Cc1ccc(C(=O)Nc2cccc(C(F)(F)F)c2)cc1Nc1nc(-c2cccnc2)nc2c1cnn2C` the same measures were 1.23 ± 0.037, 1.27 ± 0.013 and 1.38 ± 0.083.
For `Cn1cc(C2=C(c3ccc(Cl)cc3Cl)C(=O)NC2=O)c2ccccc21` the same measures were 1.46 ± 0.18, 1.56 ± 0.22 and 1.68 ± 0.29.
Take `COc1cc(Nc2ncc(F)c(Nc3ccc4c(n3)NC(=O)C(C)(C)O4)n2)cc(OC)c1OC` [R406 (free base)]: the mitochondrial superoxide is, setting by setting: (time after LPS: 1 h) 1.23 ± 0.07; (time after LPS: 2 h) 1.32 ± 0.041; (time after LPS: 4 h) 1.29 ± 0.065.
The matching figures for `Cc1cc(C)nc(NS(=O)(=O)c2ccc(NC(=S)NC(=O)COc3ccc(Br)cc3Cl)cc2)n1`: 1.42 ± 0.087, 1.45 ± 0.1 and 1.61 ± 0.055.
